# Data: the supplement of paper PMC11732987, “Enantioselective OTUD7B fragment discovery through chemoproteomics screening and high-throughput optimisation” (Communications Chemistry, 2025)
# Target: USP24 (UniProt Q9UPU5)
# Test: log2 ratio of Biotin-Ahx-Ub-VS probe labelling (fragment/DMSO); higher = less target engagement (more negative = stronger competition), active = hit call of the paper (q ≤ 0.05, log2 ratio ≤ -1)
# Conditions: compound concentration: 200 uM; treatment time: 3 h
# Procedure, shortened: (§1)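 Values give the average log2 ratio of fragment to vehicle, assessed by unpaired t-test on global-median-normalised Spectronaut label-free quantities. Proteins needed ≥2 unique peptides. HEK293T lysate (495 µg per sample) was treated in triplicate with fragment at 200 µM or vehicle for 3 h and then with Biotin-Ahx-Ub-VS at 0.5 µM final for 1 h. Labelled DUBs were NeutrAvidin-enriched, digested and run by diaPASEF LC-MS/MS.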
# Sequence of USP24 (Q9UPU5 whole entry, the tested form may be a part): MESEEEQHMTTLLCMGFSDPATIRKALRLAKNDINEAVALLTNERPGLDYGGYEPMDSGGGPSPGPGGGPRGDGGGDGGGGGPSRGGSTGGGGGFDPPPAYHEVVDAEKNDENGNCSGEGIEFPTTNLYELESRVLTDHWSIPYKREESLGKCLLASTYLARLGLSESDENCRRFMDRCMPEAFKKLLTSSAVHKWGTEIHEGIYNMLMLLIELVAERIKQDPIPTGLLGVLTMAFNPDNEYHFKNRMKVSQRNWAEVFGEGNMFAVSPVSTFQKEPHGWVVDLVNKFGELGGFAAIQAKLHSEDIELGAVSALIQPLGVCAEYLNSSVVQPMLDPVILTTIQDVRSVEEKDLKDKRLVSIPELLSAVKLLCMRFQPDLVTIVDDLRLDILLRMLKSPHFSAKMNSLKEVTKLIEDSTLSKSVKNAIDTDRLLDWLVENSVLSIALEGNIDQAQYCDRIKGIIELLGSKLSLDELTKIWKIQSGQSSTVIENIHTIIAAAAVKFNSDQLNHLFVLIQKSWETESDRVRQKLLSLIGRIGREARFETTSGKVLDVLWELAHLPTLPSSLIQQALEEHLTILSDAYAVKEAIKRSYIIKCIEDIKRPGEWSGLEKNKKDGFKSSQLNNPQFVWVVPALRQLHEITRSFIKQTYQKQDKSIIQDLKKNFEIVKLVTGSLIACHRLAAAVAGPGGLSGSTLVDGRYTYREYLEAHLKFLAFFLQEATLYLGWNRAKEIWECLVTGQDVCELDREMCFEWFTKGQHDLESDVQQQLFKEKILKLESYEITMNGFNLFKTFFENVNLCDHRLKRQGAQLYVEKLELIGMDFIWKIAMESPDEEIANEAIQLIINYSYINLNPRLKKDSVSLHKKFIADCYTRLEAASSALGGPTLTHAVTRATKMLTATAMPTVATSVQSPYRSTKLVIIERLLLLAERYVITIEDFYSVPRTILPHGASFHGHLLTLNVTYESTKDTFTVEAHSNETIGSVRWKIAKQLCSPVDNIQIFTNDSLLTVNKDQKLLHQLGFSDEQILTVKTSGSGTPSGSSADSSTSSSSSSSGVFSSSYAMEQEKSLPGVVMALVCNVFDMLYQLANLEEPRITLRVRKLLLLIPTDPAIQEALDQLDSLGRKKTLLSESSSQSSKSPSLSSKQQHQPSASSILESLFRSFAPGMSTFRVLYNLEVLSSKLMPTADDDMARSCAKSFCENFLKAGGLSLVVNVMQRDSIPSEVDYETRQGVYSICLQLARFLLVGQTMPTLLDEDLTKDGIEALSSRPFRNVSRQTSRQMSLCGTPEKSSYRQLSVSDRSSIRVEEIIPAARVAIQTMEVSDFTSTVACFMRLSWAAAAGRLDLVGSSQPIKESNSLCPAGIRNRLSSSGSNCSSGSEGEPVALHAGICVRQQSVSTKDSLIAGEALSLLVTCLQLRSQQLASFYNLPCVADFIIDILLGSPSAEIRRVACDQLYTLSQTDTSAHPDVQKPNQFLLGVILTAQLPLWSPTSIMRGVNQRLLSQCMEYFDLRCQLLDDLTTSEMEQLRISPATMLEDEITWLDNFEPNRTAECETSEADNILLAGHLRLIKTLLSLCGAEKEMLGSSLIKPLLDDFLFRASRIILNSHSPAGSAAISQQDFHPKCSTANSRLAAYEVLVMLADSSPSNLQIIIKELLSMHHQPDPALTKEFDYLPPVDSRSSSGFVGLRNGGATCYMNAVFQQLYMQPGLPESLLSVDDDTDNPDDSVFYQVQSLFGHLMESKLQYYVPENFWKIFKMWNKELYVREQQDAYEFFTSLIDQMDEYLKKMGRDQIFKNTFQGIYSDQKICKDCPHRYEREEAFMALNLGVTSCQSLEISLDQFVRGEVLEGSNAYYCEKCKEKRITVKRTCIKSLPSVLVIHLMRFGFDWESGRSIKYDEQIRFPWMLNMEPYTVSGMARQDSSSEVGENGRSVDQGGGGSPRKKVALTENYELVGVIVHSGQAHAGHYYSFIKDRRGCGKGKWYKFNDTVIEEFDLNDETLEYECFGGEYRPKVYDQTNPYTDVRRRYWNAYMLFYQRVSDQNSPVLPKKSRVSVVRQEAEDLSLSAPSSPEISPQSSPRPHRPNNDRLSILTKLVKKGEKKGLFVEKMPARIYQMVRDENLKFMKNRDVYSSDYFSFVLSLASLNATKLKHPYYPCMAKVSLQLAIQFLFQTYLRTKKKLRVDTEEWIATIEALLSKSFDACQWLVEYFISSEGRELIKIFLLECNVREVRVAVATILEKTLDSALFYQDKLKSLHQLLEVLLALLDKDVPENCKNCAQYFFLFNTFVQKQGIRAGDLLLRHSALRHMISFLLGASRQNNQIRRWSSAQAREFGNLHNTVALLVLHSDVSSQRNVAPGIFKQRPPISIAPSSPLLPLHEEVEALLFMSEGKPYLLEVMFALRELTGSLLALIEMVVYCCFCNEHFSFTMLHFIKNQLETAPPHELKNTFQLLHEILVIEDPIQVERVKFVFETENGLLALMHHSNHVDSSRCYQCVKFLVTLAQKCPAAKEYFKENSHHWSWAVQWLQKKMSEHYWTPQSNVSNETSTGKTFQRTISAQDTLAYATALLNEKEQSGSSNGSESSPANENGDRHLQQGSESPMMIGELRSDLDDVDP
row,Structure (SMILES),log2 ratio of Biotin-Ahx-Ub-VS probe labelling
1,O=C(CCl)Nc1ccc(F)cc1Cl,-0.832 (inactive)
2,O=C(CCl)Nc1cccc2ncccc12,-0.136 (inactive)
3,O=C(CCl)NC(Cn1ccccc1=O)c1ccccc1 (stereo not drawn),-0.0705 (inactive)
4,Cc1n[nH]c(=O)c2c(NC(=O)CCl)oc(C)c12,-0.0362 (inactive)
5,Cc1ccc(-c2nnc(C)[nH]2)c(NC(=O)CCl)c1,-0.204 (inactive)
6,Cc1ccc(C)c(Oc2ccc(CNC(=O)CCl)cn2)c1.Cl,-0.83 (inactive)
7,Cc1nc(CN2CCCN(C(=O)CCl)CC2)no1.Cl,0.252 (inactive)
8,N#Cc1ccc(CNC(=O)CCl)cc1,-0.183 (inactive)
9,CC(C)n1nccc1NC(=O)CCl,-0.207 (inactive)
10,CC(NC(=O)CCl)c1ccc2[nH]ncc2c1 (stereo not drawn),-0.886 (inactive)
11,Cl.O=C(CN1CCN(C(=O)CCl)CC1)Nc1ccc(F)cc1,-0.098 (inactive)
12,CC(NC(=O)CCl)c1cnn(C2CC2)c1 (stereo not drawn),-0.409 (inactive)
13,NC(=O)C(Cc1ccccc1)NC(=O)CCl (stereo not drawn),-0.0605 (inactive)
14,O=C(CCl)NC1CCN(C(=O)C2CCCCC2)CC1,-0.169 (inactive)
15,Cc1cc(Cl)ccc1NC(=O)CCl,-0.224 (inactive)
16,COc1ccc(Cl)cc1NC(=O)CCl,-1.54 (active)
17,O=C(CCl)Nc1nnc(CC(F)(F)F)o1,-0.372 (inactive)

row,Structure (SMILES),log2 ratio of Biotin-Ahx-Ub-VS probe labelling
1,O=C(CCl)N(C1=CCCCC1)C1CC1,-0.573 (inactive)
2,Cc1ccc(CN(CCO)C(=O)CCl)cc1,-0.445 (inactive)
3,CC(NC(=O)CCl)c1cccc2ccccc12 (stereo not drawn),-0.343 (inactive)
4,O=C(CCl)N1CCCCC12CCOCC2,-0.606 (inactive)
5,Cl.Cn1ncc2c1CCCC2NC(=O)CCl (stereo not drawn),-0.29 (inactive)
6,COCC[C@@H](NC(=O)CCl)c1ccccc1,-0.153 (inactive)
7,CN(C(=O)CCl)c1nc2ccccc2s1,-1.2 (active)
8,O=C(CCl)N1CCC(C(=O)N2CCCCCC2)CC1,-0.141 (inactive)
9,O=C(CCl)N1CCOC2(CCC2)CC1,-0.23 (inactive)
10,O=C(CCl)NCCC1=CCCCC1,-0.0898 (inactive)
11,O=C(CCl)N(C1CCCC1)C1CCS(=O)(=O)C1 (stereo not drawn),-0.274 (inactive)
12,Cc1noc(N2CCN(C(=O)CCl)CC2)n1.Cl,-0.00876 (inactive)
13,COc1ccccc1C(C)NC(=O)CCl (stereo not drawn),-0.363 (inactive)
14,O=C(CCl)N(Cc1ccsc1)C1CC1,-0.704 (inactive)
15,O=C(CCl)N1CCC(S(=O)(=O)c2ccc(F)cc2)CC1,-0.346 (inactive)
16,Cc1nc(CN2CCN(C(=O)CCl)CC2)cs1,-0.513 (inactive)
17,O=C(CCl)N1CC2(CCOCC2)C1,-0.194 (inactive)

# Target: T1, USP25 (UniProt Q9UHP3)
# T1 sequence (whole entry): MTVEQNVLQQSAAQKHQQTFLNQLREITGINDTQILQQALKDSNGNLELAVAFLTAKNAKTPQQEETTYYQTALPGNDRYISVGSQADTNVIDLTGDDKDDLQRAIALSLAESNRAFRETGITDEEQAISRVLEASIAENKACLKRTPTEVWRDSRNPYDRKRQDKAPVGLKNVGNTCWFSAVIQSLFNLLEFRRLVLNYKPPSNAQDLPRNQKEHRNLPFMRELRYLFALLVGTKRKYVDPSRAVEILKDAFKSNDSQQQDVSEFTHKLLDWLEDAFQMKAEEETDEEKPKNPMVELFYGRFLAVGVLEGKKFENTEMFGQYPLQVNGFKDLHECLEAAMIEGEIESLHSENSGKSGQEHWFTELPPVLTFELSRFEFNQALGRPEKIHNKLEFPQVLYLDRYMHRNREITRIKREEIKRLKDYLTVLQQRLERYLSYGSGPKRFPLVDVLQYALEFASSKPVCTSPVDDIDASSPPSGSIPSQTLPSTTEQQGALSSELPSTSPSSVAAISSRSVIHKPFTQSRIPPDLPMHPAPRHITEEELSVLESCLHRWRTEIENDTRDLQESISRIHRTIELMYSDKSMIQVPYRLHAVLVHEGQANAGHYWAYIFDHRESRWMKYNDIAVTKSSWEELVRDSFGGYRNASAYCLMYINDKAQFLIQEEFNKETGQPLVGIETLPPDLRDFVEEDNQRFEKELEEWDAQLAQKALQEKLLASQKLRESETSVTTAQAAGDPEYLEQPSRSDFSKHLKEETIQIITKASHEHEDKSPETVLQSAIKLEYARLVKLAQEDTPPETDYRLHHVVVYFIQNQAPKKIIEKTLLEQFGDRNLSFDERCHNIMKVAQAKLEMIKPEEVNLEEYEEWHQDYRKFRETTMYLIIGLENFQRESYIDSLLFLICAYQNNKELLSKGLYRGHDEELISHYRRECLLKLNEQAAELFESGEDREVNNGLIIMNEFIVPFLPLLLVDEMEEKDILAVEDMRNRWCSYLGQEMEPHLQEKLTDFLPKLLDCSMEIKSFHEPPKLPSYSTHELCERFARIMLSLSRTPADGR
# Test: as above
# Conditions: compound concentration: 200 uM; treatment time: 3 h
# Procedure, shortened: as §1
row,Structure (SMILES),log2 ratio of Biotin-Ahx-Ub-VS probe labelling
1,O=C(CCl)Nc1ccc(F)cc1Cl,-0.414 (inactive)
2,O=C(CCl)Nc1cccc2ncccc12,-0.527 (inactive)
3,O=C(CCl)NC(Cn1ccccc1=O)c1ccccc1 (stereo not drawn),-0.417 (inactive)
4,Cc1n[nH]c(=O)c2c(NC(=O)CCl)oc(C)c12,0.114 (inactive)
5,Cc1ccc(-c2nnc(C)[nH]2)c(NC(=O)CCl)c1,-0.734 (inactive)
6,Cc1ccc(C)c(Oc2ccc(CNC(=O)CCl)cn2)c1.Cl,-0.627 (inactive)
7,Cc1nc(CN2CCCN(C(=O)CCl)CC2)no1.Cl,0.233 (inactive)
8,N#Cc1ccc(CNC(=O)CCl)cc1,-0.413 (inactive)
9,CC(C)n1nccc1NC(=O)CCl,-0.514 (inactive)
10,CC(NC(=O)CCl)c1ccc2[nH]ncc2c1 (stereo not drawn),-0.509 (inactive)
11,Cl.O=C(CN1CCN(C(=O)CCl)CC1)Nc1ccc(F)cc1,0.0867 (inactive)
12,CC(NC(=O)CCl)c1cnn(C2CC2)c1 (stereo not drawn),-0.784 (inactive)
13,NC(=O)C(Cc1ccccc1)NC(=O)CCl (stereo not drawn),-0.291 (inactive)
14,O=C(CCl)NC1CCN(C(=O)C2CCCCC2)CC1,-0.158 (inactive)
15,Cc1cc(Cl)ccc1NC(=O)CCl,-0.208 (inactive)
16,COc1ccc(Cl)cc1NC(=O)CCl,-0.784 (inactive)
17,O=C(CCl)Nc1nnc(CC(F)(F)F)o1,-0.777 (inactive)

row,Structure (SMILES),log2 ratio of Biotin-Ahx-Ub-VS probe labelling
1,O=C(CCl)N(C1=CCCCC1)C1CC1,-0.226 (inactive)
2,Cc1ccc(CN(CCO)C(=O)CCl)cc1,-0.431 (inactive)
3,CC(NC(=O)CCl)c1cccc2ccccc12 (stereo not drawn),-0.33 (inactive)
4,O=C(CCl)N1CCCCC12CCOCC2,-0.341 (inactive)
5,Cl.Cn1ncc2c1CCCC2NC(=O)CCl (stereo not drawn),-0.289 (inactive)
6,COCC[C@@H](NC(=O)CCl)c1ccccc1,-0.293 (inactive)
7,CN(C(=O)CCl)c1nc2ccccc2s1,-0.235 (inactive)
8,O=C(CCl)N1CCC(C(=O)N2CCCCCC2)CC1,-0.0854 (inactive)
9,O=C(CCl)N1CCOC2(CCC2)CC1,-0.448 (inactive)
10,O=C(CCl)NCCC1=CCCCC1,-0.223 (inactive)
11,O=C(CCl)N(C1CCCC1)C1CCS(=O)(=O)C1 (stereo not drawn),0.0715 (inactive)
12,Cc1noc(N2CCN(C(=O)CCl)CC2)n1.Cl,-0.13 (inactive)
13,COc1ccccc1C(C)NC(=O)CCl (stereo not drawn),-0.536 (inactive)
14,O=C(CCl)N(Cc1ccsc1)C1CC1,-0.45 (inactive)
15,O=C(CCl)N1CCC(S(=O)(=O)c2ccc(F)cc2)CC1,-0.444 (inactive)
16,Cc1nc(CN2CCN(C(=O)CCl)CC2)cs1,-0.212 (inactive)
17,O=C(CCl)N1CC2(CCOCC2)C1,-0.275 (inactive)
